# Source: article PMC5540273 (PLoS ONE, 2017)
# Test system: CLK1
# Conditions: concentration: 1 μM, replicates: in singlicate; n = 1
# 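Further: KINOMEscan kinase panel screen.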
row,SMILES,%Inh [%]
1,COc1cc2nccc(Nc3ccc(NC(=O)c4ccc(C)cc4)c(O)c3)c2cc1OC.Cl [GW440132],37
2,Nc1ncnc2[nH]c(-c3ccccc3)nc12 [AH5015],67
3,Cl.NC(=O)c1cccc(Nc2nccc(Nc3ccc(Oc4cccc(Cl)c4)c(Cl)c3)n2)c1 [GW659008],13
4,COC(=O)c1c(-c2ccccc2)c2cc(OC)ccc2c(=O)n1Cc1ccccc1,0
5,CN(C)CCN(C)C(=O)c1cc(-c2ccncc2)c(-c2ccc(Cl)c(O)c2)o1.Cl.Cl [SB-710397],18
6,CS(=O)(=O)c1ccc(-c2c(-c3ncn[nH]3)sc(N3CCOCC3)c2C#N)cc1,5
7,CC(=O)Nc1nc2cnc(Nc3cc(NC(=O)c4cccc(CCC#N)c4)ccc3C)nc2s1,0
8,COc1ccc(Nc2nccc(NCCNC(=O)Nc3ccccc3F)n2)cc1 [GSK1379901],32
9,CN1C(=O)C(Nc2ccc(Cl)c(C(=O)O)c2)=C(c2ccc(Cl)cc2)C1=O [SB-404290],18
10,Cn1cncc1-c1ccc2ncnc(Nc3ccc(OCc4ccccc4)cc3)c2c1 [GW320571],23
11,COc1cc2ncn(-c3cc(OCC4CCCO4)c(C(N)=O)s3)c2cc1OC (centres unmarked) [GSK204607],22
12,COc1ccccc1-c1ccc2c(NC(=O)C3CC3)n[nH]c2n1 [SB-711239],3
13,Cc1c(Cn2ccn3c(=O)cc(N4CCOCC4)nc23)cccc1C(F)(F)F [GSK2289044],33
14,Cc1ccc(NC(=O)Nc2cccc(Cl)c2)cc1-c1ccc(C(=O)Nc2ccncc2)cc1 [GSK1398468],30
15,Cl.Oc1ccc(-c2nc(-c3ccccc3)[nH]c2-c2ccncc2)cc1 [SB-428218],0
16,C[C@@H]1CCCCN1c1cc(-c2ccc3c(N)n[nH]c3c2)nc(N)n1 [GSK2258759],12
17,COC(=O)c1c(-c2ccccc2)c2cc(C(=O)O)ccc2c(=O)n1Cc1ccccc1,0
18,Cc1cccc(-c2nc(Nc3ccc4[nH]ncc4c3)c3ccccc3n2)n1 [GW857175],33

row,SMILES,%Inh [%]
1,Nc1nc(-c2nccs2)c(-c2ccnc3ccccc23)s1 [GW693542],22
2,Cc1c(O)cccc1Nc1ccnc2ccc(C(F)(F)F)cc12.Cl [GW466413],22
3,O=C(Nc1ccc2c(c1)OCO2)NC1CCN(c2ccnc(Nc3ccc(F)cc3)n2)C1 (centres unmarked) [GSK1379724],10
4,Cc1ccccc1-n1cnc2c(N)ncnc21 [SKF-97510],2
5,Cc1ccc(C(=O)Nc2ccc(Nc3ccnc4cc(-c5ccccn5)ccc34)cc2O)cc1.Cl [GW440146],13
6,COc1ccc(Nc2nccc(-c3cccc(NC(=O)c4cc5cc(F)ccc5[nH]4)c3)n2)cc1 [GSK1229782],33
7,COc1cccc(-c2cc(-c3c[nH]nc3-c3ccccn3)ccn2)c1 [GW680338],22
8,Cc1cccc(-c2nc(-c3ccc(S(C)(=O)=O)cc3)sc2-c2ccnc(NCCc3ccccc3)c2)c1,8
9,Clc1cc(Cl)cc(Nc2ccnc(Nc3cc(Cl)cc(Cl)c3)n2)c1 [GSK175726],17
10,O=C(Nc1n[nH]c2nc(-c3nccs3)c(Br)cc12)C1CC1 [SB-742251],1
11,O=C(Nc1n[nH]c2cc(-c3cccc(F)c3F)ccc12)C1CC1 [SB-733894],0
12,Cc1nnc(-c2ccc3occ(-c4ccc(S(C)=O)cc4)c3c2)[nH]1 (centres unmarked),0
13,Cc1cccc(-c2nc(C)cc(Nc3ccncc3)n2)n1 [GSK257997],13
14,NC(=O)c1nnc2ccccc2c1N,51
15,O=c1cc(N2CCOCC2)nc2n(Cc3cccc(Cl)c3Cl)ccn12 [GSK2286295],64
16,CS(=O)(=O)c1ccc(-c2nc3n(c2-c2ccncc2)CCC3)cc1 [SKF-105942],11
17,COc1ccc(C2=C(Nc3cccc(C(=O)O)c3)C(=O)NC2=O)cc1 [SB-390765],11

# Test system: CLK2
# Conditions: concentration: 1 μM, replicates: in singlicate; n = 1
row,SMILES,%Inh [%]
1,COc1cc2nccc(Nc3ccc(NC(=O)c4ccc(C)cc4)c(O)c3)c2cc1OC.Cl [GW440132],0
2,Nc1ncnc2[nH]c(-c3ccccc3)nc12 [AH5015],57
3,Cl.NC(=O)c1cccc(Nc2nccc(Nc3ccc(Oc4cccc(Cl)c4)c(Cl)c3)n2)c1 [GW659008],0
4,COC(=O)c1c(-c2ccccc2)c2cc(OC)ccc2c(=O)n1Cc1ccccc1,4
5,CN(C)CCN(C)C(=O)c1cc(-c2ccncc2)c(-c2ccc(Cl)c(O)c2)o1.Cl.Cl [SB-710397],0
6,CS(=O)(=O)c1ccc(-c2c(-c3ncn[nH]3)sc(N3CCOCC3)c2C#N)cc1,8
7,CC(=O)Nc1nc2cnc(Nc3cc(NC(=O)c4cccc(CCC#N)c4)ccc3C)nc2s1,3
8,COc1ccc(Nc2nccc(NCCNC(=O)Nc3ccccc3F)n2)cc1 [GSK1379901],0
9,CN1C(=O)C(Nc2ccc(Cl)c(C(=O)O)c2)=C(c2ccc(Cl)cc2)C1=O [SB-404290],7
10,Cn1cncc1-c1ccc2ncnc(Nc3ccc(OCc4ccccc4)cc3)c2c1 [GW320571],57
11,COc1cc2ncn(-c3cc(OCC4CCCO4)c(C(N)=O)s3)c2cc1OC (centres unmarked) [GSK204607],0
12,COc1ccccc1-c1ccc2c(NC(=O)C3CC3)n[nH]c2n1 [SB-711239],0
13,CSc1nn2c(=O)cc(N3CCOCC3)nc2n1Cc1cccc(C(F)(F)F)c1C [GSK2363608],0
14,Cc1c(Cn2ccn3c(=O)cc(N4CCOCC4)nc23)cccc1C(F)(F)F [GSK2289044],54
15,Cc1ccc(NC(=O)Nc2cccc(Cl)c2)cc1-c1ccc(C(=O)Nc2ccncc2)cc1 [GSK1398468],0
16,Cl.Oc1ccc(-c2nc(-c3ccccc3)[nH]c2-c2ccncc2)cc1 [SB-428218],6
17,C[C@@H]1CCCCN1c1cc(-c2ccc3c(N)n[nH]c3c2)nc(N)n1 [GSK2258759],0
18,COC(=O)c1c(-c2ccccc2)c2cc(C(=O)O)ccc2c(=O)n1Cc1ccccc1,13

row,SMILES,%Inh [%]
1,Cc1cccc(-c2nc(Nc3ccc4[nH]ncc4c3)c3ccccc3n2)n1 [GW857175],14
2,Nc1nc(-c2nccs2)c(-c2ccnc3ccccc23)s1 [GW693542],0
3,Cc1c(O)cccc1Nc1ccnc2ccc(C(F)(F)F)cc12.Cl [GW466413],14
4,O=C(Nc1ccc2c(c1)OCO2)NC1CCN(c2ccnc(Nc3ccc(F)cc3)n2)C1 (centres unmarked) [GSK1379724],0
5,Cc1ccccc1-n1cnc2c(N)ncnc21 [SKF-97510],26
6,Cc1ccc(C(=O)Nc2ccc(Nc3ccnc4cc(-c5ccccn5)ccc34)cc2O)cc1.Cl [GW440146],1
7,COc1ccc(Nc2nccc(-c3cccc(NC(=O)c4cc5cc(F)ccc5[nH]4)c3)n2)cc1 [GSK1229782],0
8,COc1cccc(-c2cc(-c3c[nH]nc3-c3ccccn3)ccn2)c1 [GW680338],22
9,Cc1cccc(-c2nc(-c3ccc(S(C)(=O)=O)cc3)sc2-c2ccnc(NCCc3ccccc3)c2)c1,2
10,Clc1cc(Cl)cc(Nc2ccnc(Nc3cc(Cl)cc(Cl)c3)n2)c1 [GSK175726],36
11,O=C(Nc1n[nH]c2nc(-c3nccs3)c(Br)cc12)C1CC1 [SB-742251],0
12,O=C(Nc1n[nH]c2cc(-c3cccc(F)c3F)ccc12)C1CC1 [SB-733894],13
13,Cc1nnc(-c2ccc3occ(-c4ccc(S(C)=O)cc4)c3c2)[nH]1 (centres unmarked),22
14,Cc1cccc(-c2nc(C)cc(Nc3ccncc3)n2)n1 [GSK257997],9
15,NC(=O)c1nnc2ccccc2c1N,17
16,O=c1cc(N2CCOCC2)nc2n(Cc3cccc(Cl)c3Cl)ccn12 [GSK2286295],14
17,CS(=O)(=O)c1ccc(-c2nc3n(c2-c2ccncc2)CCC3)cc1 [SKF-105942],0
18,COc1ccc(C2=C(Nc3cccc(C(=O)O)c3)C(=O)NC2=O)cc1 [SB-390765],3
